# According to article PMC5540273 (PLoS ONE, 2017):
# Experiments:
# Conditions in all cases: concentration: 1 μM, replicates: in singlicate; n = 1
# CDK2 = system: CDK2
# CDK3 = system: CDK3
# CDK4-cyclinD1 = system: CDK4-cyclinD1
# CDK4-cyclinD3 = system: CDK4-cyclinD3
# CDK4 = system: CDK4
# CDK5 = system: CDK5
# CDK7 = system: CDK7
# CDK8 = system: CDK8
# CDK9 = system: CDK9
# CDKL1 = system: CDKL1
# CDKL2 = system: CDKL2
# CDKL3 = system: CDKL3
# CDKL5 = system: CDKL5
# CHEK1 = system: CHEK1
# CHEK2 = system: CHEK2
# CIT = system: CIT
# CLK1 = system: CLK1
# CLK2 = system: CLK2
# CLK3 = system: CLK3
# CLK4 = system: CLK4
# 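Note: KINOMEscan kinase panel screen.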
Compound,%Inh (CDK2) [%],%Inh (CDK3) [%],%Inh (CDK4-cyclinD1) [%],%Inh (CDK4-cyclinD3) [%],%Inh (CDK4) [%],%Inh (CDK5) [%],%Inh (CDK7) [%],%Inh (CDK8) [%],%Inh (CDK9) [%],%Inh (CDKL1) [%],%Inh (CDKL2) [%],%Inh (CDKL3) [%],%Inh (CDKL5) [%],%Inh (CHEK1) [%],%Inh (CHEK2) [%],%Inh (CIT) [%],%Inh (CLK1) [%],%Inh (CLK2) [%],%Inh (CLK3) [%],%Inh (CLK4) [%]
C[C@@H]1CCN(C(=O)CO)C[C@@H]1N(C)c1ncnc2[nH]ccc12,0,0,0,0,0,4,20,0,9,12,2,0,0,0,1,0,3,6,0,0
COc1cc2ncnc(Nc3ccc(OCc4ccccc4Br)c(Cl)c3)c2cc1OC.Cl [GI261590],0,8,13,6,8,18,0,0,9,20,26,2,0,0,47,29,28,0,0,17
O=C(c1ccc(-c2cc(-c3c[nH]nc3-c3ccccn3)ccn2)cc1)N1CCCC1 [GW792479],19,72,22,0,0,38,0,63,2,57,24,3,0,0,0,18,0,8,0,0
Clc1cc(Nc2ncnc3cc[nH]c23)ccc1OCc1ccccn1,8,1,10,0,10,22,29,0,30,16,0,31,8,14,13,18,13,0,5,7
Fc1ccc(Nc2nccc(-c3c(-c4ccc(Cl)cc4)nn4ncccc34)n2)cc1F [GW829058],13,18,62,12,19,34,42,0,12,17,22,21,23,12,1,0,0,10,10,5
Cl.Cn1ccc(-c2cccc(Nc3ccnc4cc(-c5nccs5)ccc34)c2)n1 [GW525701],0,6,47,0,36,0,0,7,0,0,61,0,0,24,0,3,1,0,0,37
Fc1cccc(COc2ccc(Nc3ncnc4nn5ccccc5c34)cc2Cl)c1 [GW689066],0,0,13,0,33,0,0,37,0,0,1,0,0,0,28,0,9,0,0,0
CSc1ccc(NC2=C(c3ccccc3Cl)C(=O)NC2=O)cc1 [SB-342411],10,26,61,30,0,0,43,7,0,13,14,0,0,0,0,23,74,88,43,53
CCCc1ccc(S(=O)(=O)NC2CCN(c3ccnc(Nc4ccc(OC)cc4)n3)C2)cc1 (centres unmarked) [GSK1379737],0,16,25,0,37,0,0,50,0,6,19,0,0,0,15,32,23,0,0,6
COc1ccc(Nc2nccc(N3CCC(NC(=O)Nc4ccc5c(c4)OCO5)C3)n2)cc1 (centres unmarked) [GSK1379745],73,2,42,0,32,2,0,46,0,1,8,0,0,1,0,0,15,1,9,19
CC(C)(C)c1ccc(-n2cnc3c(N)ncnc32)cc1 [SKF-97263],0,3,0,0,0,0,0,0,0,0,0,0,0,34,0,31,36,20,19,50
FC(F)(F)c1ccc(-c2cc(-c3c[nH]nc3-c3ccccn3)ccn2)cc1 [GW599550],2,20,11,0,35,0,0,32,0,2,21,0,0,0,16,37,8,4,5,29
COC(=O)c1cccc(NC(=O)NCCNc2ccnc(Nc3ccc(F)cc3)n2)c1 [GSK1379883],0,2,0,0,34,0,0,8,0,3,5,0,0,0,5,35,15,0,14,42
Cl.Cl.c1ccc(-c2cc3ccncc3cc2OC2CCNCC2)cc1 [GSK1122999],0,10,0,0,11,0,0,15,2,10,10,0,7,3,0,55,64,32,4,71
Cl.Fc1ccccc1COc1ccc(Nc2ncnc3ccc(-c4nnc(C(F)(F)F)o4)cc23)cc1Cl [GW424170],0,0,0,0,26,0,0,29,0,3,0,0,0,5,7,11,31,0,4,13
Cl.O=S(=O)(c1cccc(F)c1)c1ccc(Nc2ncnc3cc(Br)sc23)cc1Cl [GSK306886],6,44,0,7,17,0,0,0,6,19,19,0,0,0,0,23,23,0,0,0
